According to PubChem BioAssay (NCATS):
Inconclusive results are not listed. Where a call stands in place of a potency, no number is given. The source made the active and inactive calls. Unless noted, calls come from the whole dose curve; as a rule, active = well fitted curve in the direction sought with a large enough effect; inconclusive = small, poorly fitted or top-dose-only effect, or another doubt; inactive = no such curve, though single readings can be large; an effect the other way counts as inactive or inconclusive.

How the values were obtained:
[1] = AP1 Signaling Pathway (AID 357; active = well fitted curve in either direction with a large enough effect, not every such curve was filed as active;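 note: ME-180 reporter cells stimulated with EGF at its EC50 level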)
Method in brief: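 Titration-series screen for positive or negative modulators of EC50 EGF-induced signaling in ME-180 cells carrying an AP-1-driven beta-lactamase reporter. After 5 hours at 37 degrees Celsius, CCF4 460nm/530nm emission ratio gave %Activity; AC50 values derived.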

[2] = NFAT Signaling Pathway (AID 444; active = well fitted curve in either direction with a large enough effect, not every such curve was filed as active;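 note: carbachol stimulus at about its EC50 of 1 µM final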); conditions: Jurkat NFAT-bla M1, carbachol, beta-lactamase ratio, 5 h; at 17.2 µM (top of the series) unless noted
Method in brief: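 Read-out: CCF4 FRET ratio (460 nm/530 nm) after 1 h RT dye loading, used for %activity and AC50 from titration series. Cells: Jurkat NFAT-β-lactamase/M1 line, treated with compound plus 1 uM carbachol for 5 h, 37 °C.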

[3] = Stat Signaling Pathway (AID 446; active = well fitted curve in either direction with a large enough effect, not every such curve was filed as active;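 note: ME-180 cervical cancer cells given 40 pM IL-6 alongside compound; SIE-controlled beta-lactamase reporter measured as 460/530 nm FRET emission ratio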)
Method in brief: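 Overnight-plated ME-180 cells bearing a STAT Inducible Element beta-lactamase reporter; 5 h co-exposure to compound and 40 pM IL-6; values normalized to 300 pM IL-6 and 125 nM JAK inhibitor controls.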

[4] = target: Glucocorticoid receptor (Homo sapiens) (UniProt P04150); assay: GR-GFP Redistribution (AID 450;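 active = compounds whose dose series gives a full or clear partial fitted curve of increased nuclear translocation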; note: potency is the fitted concentration of half-maximal effect); conditions: U2OS GR-GFP nuclear translocation, laser cytometry, 2 h
Chain of Glucocorticoid receptor (Homo sapiens) (P04150 whole entry, looked up, the tested form may be a part): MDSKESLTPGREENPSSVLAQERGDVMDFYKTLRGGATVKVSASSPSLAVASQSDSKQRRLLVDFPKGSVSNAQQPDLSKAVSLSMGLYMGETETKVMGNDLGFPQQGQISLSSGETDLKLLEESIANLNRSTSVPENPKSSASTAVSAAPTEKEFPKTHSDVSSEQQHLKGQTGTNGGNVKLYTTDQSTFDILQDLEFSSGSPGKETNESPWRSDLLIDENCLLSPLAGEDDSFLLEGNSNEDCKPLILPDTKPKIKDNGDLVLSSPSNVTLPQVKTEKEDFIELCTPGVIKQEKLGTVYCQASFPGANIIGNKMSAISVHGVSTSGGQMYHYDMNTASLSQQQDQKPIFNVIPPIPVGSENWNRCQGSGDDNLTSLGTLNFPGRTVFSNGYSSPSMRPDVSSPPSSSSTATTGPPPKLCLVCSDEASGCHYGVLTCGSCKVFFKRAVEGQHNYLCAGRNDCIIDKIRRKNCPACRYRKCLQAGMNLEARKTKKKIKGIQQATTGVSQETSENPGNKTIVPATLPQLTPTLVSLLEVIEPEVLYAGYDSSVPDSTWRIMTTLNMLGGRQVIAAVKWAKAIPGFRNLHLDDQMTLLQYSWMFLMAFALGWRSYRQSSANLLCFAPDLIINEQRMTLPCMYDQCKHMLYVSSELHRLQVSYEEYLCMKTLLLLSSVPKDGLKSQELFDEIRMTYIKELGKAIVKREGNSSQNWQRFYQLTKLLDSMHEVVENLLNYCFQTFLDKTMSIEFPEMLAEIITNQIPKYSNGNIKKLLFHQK

[5] = target: Glucocorticoid receptor (Homo sapiens) (UniProt P04150); assay: GR-EFC Redistribution (AID 451; calls by dose curve; note: potency is the fitted concentration of half-maximal effect); conditions: CHO-K1 GR-EFC translocation, beta-gal luminescence, 2 h
Method in brief: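 Translocation of GR-ED fusion to nuclear EA restores b-gal, read by luminescence after 1 h room-temperature detection. Engineered CHO-K1 biosensor cells, 1,000/well, exposed 2 h at 37 C to titrations up to 46 uM final.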

[6] = target: Mitogen-activated protein kinase 10 (Mus musculus) (UniProt Q61831); assay: JNK3 AlphaScreen Assay (AID 530; active = well fitted curve in either direction with a large enough effect, not every such curve was filed as active;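 note: kinase came from lysate of stimulated human HepG2 cells; signal reports phosphorylation of biotinylated GST-cJun 1-79 at Ser73 with 10 µM ATP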)
Method in brief: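 qHTS titrations with 15 min compound pre-incubation before adding ATP (10 uM final). Read-out: AlphaScreen of Ser73-phosphorylated biotin-GST-cJun using HepG2 lysate JNK3 activated by IL-1β and TNFα.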

[7] = qHTS Assay for Lipid Storage Modulators (AID 1519; calls by dose curve); conditions: Drosophila S3 cells, BODIPY lipid droplet/cell ratio, laser cytometry, cells loaded with oleic acid
Method in brief: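 Cells seeded at 5,000 per well were treated with compounds over a concentration series and loaded with oleic acid (400 uM, as added). Lipid droplet fluorescence (488 nm excitation, 500-530 nm channel) was read by laser-scanning cytometry and normalized to 20 uM Triacsin C.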

[8] = target: Ubiquitin carboxyl-terminal hydrolase 1 (Homo sapiens) (UniProt O94782); assay: Inhibitors of USP1/UAF1: Pilot qHTS (AID 504865); note: nearly all actives have a fitted effect of over 35% in size; note: potency is the fitted concentration of half-maximal effect;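 for activity change, negative = inhibition: rhodamine fluorescence freed from ubiquitin-rhodamine substrate followed over time; top concentration of the series differs between compounds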
Chain of Ubiquitin carboxyl-terminal hydrolase 1 (Homo sapiens) (O94782 whole entry, looked up): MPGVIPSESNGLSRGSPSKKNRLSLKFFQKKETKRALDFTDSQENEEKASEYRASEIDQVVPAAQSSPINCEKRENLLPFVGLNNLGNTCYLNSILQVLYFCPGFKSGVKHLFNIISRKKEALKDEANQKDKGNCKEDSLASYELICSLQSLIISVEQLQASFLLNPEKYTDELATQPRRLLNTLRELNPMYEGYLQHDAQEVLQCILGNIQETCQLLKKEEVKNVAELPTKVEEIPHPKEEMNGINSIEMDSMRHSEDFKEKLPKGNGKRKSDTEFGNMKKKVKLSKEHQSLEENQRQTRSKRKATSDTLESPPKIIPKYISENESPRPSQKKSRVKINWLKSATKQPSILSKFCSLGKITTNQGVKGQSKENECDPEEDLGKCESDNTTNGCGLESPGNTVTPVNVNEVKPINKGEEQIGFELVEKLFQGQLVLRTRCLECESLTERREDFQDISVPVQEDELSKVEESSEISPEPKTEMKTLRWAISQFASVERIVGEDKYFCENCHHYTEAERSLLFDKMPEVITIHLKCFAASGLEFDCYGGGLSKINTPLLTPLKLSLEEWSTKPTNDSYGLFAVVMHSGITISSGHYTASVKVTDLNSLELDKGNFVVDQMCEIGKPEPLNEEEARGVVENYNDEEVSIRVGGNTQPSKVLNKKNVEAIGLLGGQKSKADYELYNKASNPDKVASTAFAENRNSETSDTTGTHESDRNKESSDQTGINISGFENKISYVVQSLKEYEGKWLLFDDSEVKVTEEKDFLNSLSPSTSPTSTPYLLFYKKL
Method in brief: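 Kinetic fluorescence assay: 1nM USP1/UAF1, 15 min compound preincubation, then 150nM Ub-Rho; 480/540 nm.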

[9] = target: 3',5'-cyclic-AMP phosphodiesterase 4B (Homo sapiens) (UniProt Q07343); assay: qHTS Assay for Inhibitors of PDE-IV (AID 607; active = well fitted activation curve with a large enough effect in the main read-out, with a control signal flat, not every such curve was filed as active)
Chain of 3',5'-cyclic-AMP phosphodiesterase 4B (Homo sapiens) (Q07343 whole entry, looked up): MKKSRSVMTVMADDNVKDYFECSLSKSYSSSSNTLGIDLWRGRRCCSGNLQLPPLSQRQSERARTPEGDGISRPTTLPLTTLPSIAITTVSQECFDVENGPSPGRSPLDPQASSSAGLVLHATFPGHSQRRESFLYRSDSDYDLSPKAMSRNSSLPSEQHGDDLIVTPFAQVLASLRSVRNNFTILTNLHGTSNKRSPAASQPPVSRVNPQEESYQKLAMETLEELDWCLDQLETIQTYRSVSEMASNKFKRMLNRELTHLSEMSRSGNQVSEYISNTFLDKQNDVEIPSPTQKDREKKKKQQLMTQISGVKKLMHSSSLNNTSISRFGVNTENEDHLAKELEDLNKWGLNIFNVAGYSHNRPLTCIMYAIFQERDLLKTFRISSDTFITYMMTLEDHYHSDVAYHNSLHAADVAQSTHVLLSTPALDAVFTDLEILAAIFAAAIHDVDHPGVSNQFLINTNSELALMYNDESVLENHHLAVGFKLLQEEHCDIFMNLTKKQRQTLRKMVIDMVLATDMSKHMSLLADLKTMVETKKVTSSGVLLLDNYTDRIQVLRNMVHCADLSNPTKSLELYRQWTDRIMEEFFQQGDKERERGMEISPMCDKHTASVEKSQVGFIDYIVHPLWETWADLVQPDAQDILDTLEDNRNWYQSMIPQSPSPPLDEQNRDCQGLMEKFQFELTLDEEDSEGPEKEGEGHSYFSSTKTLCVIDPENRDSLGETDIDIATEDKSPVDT
Method in brief: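 Live HEK293 cells with a modified cyclic nucleotide-gated (CNG) channel report intracellular cAMP via membrane-potential dye fluorescence (ex 535/em 590 nm). Endogenous PDE-IV was targeted. Compounds were tested at up to 22.9 uM final; RO 20-1724 100 uM served as control.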

[10] = target: ATP-dependent 6-phosphofructokinase (Trypanosoma brucei brucei) (UniProt O15648); assay: qHTS Assay to Find Inhibitors of T. brucei phosphofructokinase: hit validation (AID 492961);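 note: luminescence reports ADP formed as PFK phosphorylates fructose-6-phosphate with ATP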
Chain of ATP-dependent 6-phosphofructokinase (Trypanosoma brucei brucei) (O15648 whole entry, looked up): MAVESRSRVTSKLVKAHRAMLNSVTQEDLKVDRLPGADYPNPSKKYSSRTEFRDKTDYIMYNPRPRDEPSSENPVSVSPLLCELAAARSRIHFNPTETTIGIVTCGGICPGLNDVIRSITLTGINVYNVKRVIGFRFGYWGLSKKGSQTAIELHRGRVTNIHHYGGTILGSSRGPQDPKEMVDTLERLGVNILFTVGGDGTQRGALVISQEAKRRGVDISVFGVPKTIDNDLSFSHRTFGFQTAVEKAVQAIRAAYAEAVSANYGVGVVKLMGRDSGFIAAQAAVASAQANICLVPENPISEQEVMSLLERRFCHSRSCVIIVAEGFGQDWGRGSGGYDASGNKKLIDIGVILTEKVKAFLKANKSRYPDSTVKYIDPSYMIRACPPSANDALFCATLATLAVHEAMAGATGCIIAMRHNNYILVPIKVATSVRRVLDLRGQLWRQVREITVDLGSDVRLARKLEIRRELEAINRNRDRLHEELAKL
Method in brief: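 ADP-Glo luminescence read-out of ADP formed by 1.25 nM PFK from 0.1 mM ATP and 0.5 mM F6P (TEA pH 8.0, 45 min, RT). Compounds titrated; activity normalized to no-enzyme and full-enzyme controls.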

[11] = S16 Schwann cell PMP22 intronic element firefly luciferase assay (AID 624032); note: nearly all actives have a fitted effect of over 30% in size
Method in brief: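 Luciferase reporter of PMP22 intronic-element expression in stably transfected S16 rat Schwann cells, read by ONE-Glo luminescence after 24 h compound exposure at 37 C. Activity scaled between DMSO (0%) and positive-control PTC124; concentration-effect curves quality-classified.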

[12] = qHTS profiling for inhibitors of Plasmodium falciparum proliferation (AID 504749); note: nearly all actives have a fitted effect of over 60% in size; conditions: P. falciparum in erythrocytes, SYBR Green DNA, 72 h
Method in brief: (§1)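 SYBR Green fluorescence of parasite DNA, read after lysis and overnight dark incubation, measured growth over 72 h in erythrocyte culture at 0.3% parasitemia and 2.5% hematocrit. Data normalised to DMSO and 0.29 uM artemisinin, with plate-drift correction.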

C2A = assay: as above; conditions: P. falciparum in erythrocytes, SYBR Green DNA, 72 h; series mostly up to 12.8 µM
Method in brief: as §1

CP201 = assay: as above; conditions: P. falciparum in erythrocytes, SYBR Green DNA, 72 h; series mostly up to 12.8 µM
Method in brief: as §1

CP238 = assay: as above; conditions: P. falciparum in erythrocytes, SYBR Green DNA, 72 h; series mostly up to 12.8 µM
Method in brief: as §1

CP250 = assay: as above; conditions: P. falciparum in erythrocytes, SYBR Green DNA, 72 h; series mostly up to 12.8 µM
Method in brief: as §1

FAB9 = assay: as above; conditions: P. falciparum in erythrocytes, SYBR Green DNA, 72 h; series mostly up to 12.8 µM
Method in brief: as §1

JCK = assay: as above; conditions: P. falciparum in erythrocytes, SYBR Green DNA, 72 h; series mostly up to 12.8 µM
Method in brief: as §1

PC49 = assay: as above; conditions: P. falciparum in erythrocytes, SYBR Green DNA, 72 h; series mostly up to 12.8 µM
Method in brief: as §1

SC27B = assay: as above; conditions: P. falciparum in erythrocytes, SYBR Green DNA, 72 h; series mostly up to 12.8 µM
Method in brief: as §1

[13] = measured here: cell count channel max response
[14] = measured here: lipid channel max response
[15] = at 12.8 µM (top of the series), parasite line A
[16] = at 12.8 µM (top of the series), parasite line B

C[N+](C)(CCCOc1ccccc1)c1ccccc1
outcome [1]: inactive
activity change, negative = inhibition [2]: -17.9% (inactive)
outcome [3]: inactive
Potency [4]: > 20.6 µM (inactive)
Potency [5]: > 20.6 µM (inactive)
Potency [6]: inactive
activity change, negative = inhibition ([7]; at 25.7 µM (top of the series)): 3.08% (inactive)
max response [7, 13]: 0.349%
max response [7, 14]: 5.95%
Potency [8]: inactive

CCOC(=O)O[C@@H](C)OC(=O)[C@@H]1N2C(=O)[C@@H](NC(=O)[C@@H](N)c3ccccc3)[C@H]2SC1(C)C
outcome [1]: inactive
activity change, negative = inhibition [2]: -4.72% (inactive)
Potency [6]: inactive
outcome [9]: inactive
activity change, negative = inhibition ([7]; at 25.7 µM (top of the series)): -1.29% (inactive)
max response [7, 13]: 3.59%
max response [7, 14]: 0.724%
outcome [10]: inactive
Potency [8]: inactive
Potency [11]: inactive
activity, negative = inhibition [12, 15]: 6.23% (inactive)
activity, negative = inhibition [12, 16]: 6.1% (inactive)
Potency (C2A): inactive
Potency (CP201): inactive
Potency (CP238): inactive
Potency (CP250): inactive
Potency (FAB9): inactive
Potency (JCK): inactive
Potency (PC49): inactive
Potency (SC27B): inactive

C[C@H]1CC[C@]2(OC1)O[C@@H]1C[C@@H]3[C@@H]4CC[C@H]5C[C@@H](O)CC[C@]5(C)[C@@H]4CC(=O)[C@@]3(C)[C@H]1[C@@H]2C
outcome [1]: inactive
activity change, negative = inhibition [2]: 0.559% (inactive)
outcome [3]: inactive
Potency [6]: inactive
outcome [9]: inactive
activity change, negative = inhibition ([7]; at 25.7 µM (top of the series)): -1.95% (inactive)
max response [7, 13]: -5.08%
max response [7, 14]: -7.26%
outcome [10]: inactive
Potency [8]: inactive
Potency [11]: inactive
activity, negative = inhibition [12, 15]: 11.1% (inactive)
activity, negative = inhibition [12, 16]: 13.9% (inactive)
Potency (C2A): inactive
Potency (CP201): inactive
Potency (CP238): inactive
Potency (CP250): inactive
Potency (FAB9): inactive
Potency (JCK): inactive
Potency (PC49): inactive
Potency (SC27B): inactive

Fc1ccc(Nc2nc(-c3cccnc3)nc3ccccc23)cc1
outcome [1]: inactive
activity change, negative = inhibition [2]: -9.74% [at 7.69 µM] (inactive)
outcome [3]: inactive
Potency [4]: > 46 µM (inactive)
Potency [5]: > 46 µM (inactive)
Potency [6]: inactive
activity change, negative = inhibition ([7]; at 57.5 µM (top of the series)): 7.7% (inactive)
max response [7, 13]: -6.31%
max response [7, 14]: 0.257%
Potency [8]: 39.8 µM (active)

C=N[C@H](C(=O)N[C@@H]1C(=O)N2[C@@H]1SC(C)(C)[C@@H]2C(=O)O)c1ccccc1
outcome [1]: inactive
activity change, negative = inhibition [2]: -0.342% (inactive)
outcome [3]: inactive
Potency [6]: inactive
outcome [9]: inactive
activity change, negative = inhibition ([7]; at 25.7 µM (top of the series)): -2.09% (inactive)
max response [7, 13]: -2.49%
max response [7, 14]: -4.08%
Potency [8]: inactive

N[C@H](Cc1cc(I)c(Oc2ccc(O)c(I)c2)c(I)c1)C(=O)O
outcome [1]: inactive
activity change, negative = inhibition [2]: -4.32% (inactive)
outcome [3]: inactive
Potency [4]: > 20.6 µM (inactive)
Potency [5]: > 20.6 µM (inactive)
Potency [6]: inactive
outcome [9]: inactive
activity change, negative = inhibition ([7]; at 25.7 µM (top of the series)): -1.62% (inactive)
max response [7, 13]: 8.52%
max response [7, 14]: 3.42%

C=C1CC23C[C@H]4[C@@H]5[C@@]6(C)C[C@H](OC(=O)c7ccccc7)[C@@H](OC(C)=O)[C@]57[C@@H]2[C@@H](OC(C)=O)[C@H]1[C@@H](O)[C@H]3[C@H]7N4C6
outcome [1]: inactive
activity change, negative = inhibition [2]: -10.3% (inactive)
Potency [4]: > 20.6 µM (inactive)
Potency [5]: > 20.6 µM (inactive)
Potency [6]: inactive
outcome [9]: inactive
activity change, negative = inhibition ([7]; at 25.7 µM (top of the series)): -1.43% (inactive)
max response [7, 13]: -3.09%
max response [7, 14]: -1.64%

C[C@@]12C=CC(=O)C=C1CC[C@H]1[C@H]3CC[C@](O)(C(=O)CO)[C@]3(C)CC(=O)[C@@H]12
outcome [1]: inactive
activity change, negative = inhibition [2]: -19.6% (inactive)
outcome [3]: inactive
Potency [6]: inactive
outcome [9]: inactive
activity change, negative = inhibition ([7]; at 25.7 µM (top of the series)): -0.593% (inactive)
max response [7, 13]: 0.532%
max response [7, 14]: 0.96%

CCN[C@@H]1C[C@H](N)[C@H](O[C@H]2OC(CN)=CC[C@H]2N)[C@@H](O)[C@H]1O[C@H]1OC[C@@](C)(O)[C@@H](NC)[C@@H]1O
outcome [1]: inactive
activity change, negative = inhibition [2]: -14.4% (inactive)
outcome [3]: inactive
Potency [6]: inactive
outcome [9]: inactive
activity change, negative = inhibition ([7]; at 25.7 µM (top of the series)): -1.78% (inactive)
max response [7, 13]: -6.32%
max response [7, 14]: -1.8%
outcome [10]: inactive
Potency [11]: inactive
activity, negative = inhibition ([12]; at 28.7 µM (top of the series), parasite line A): 6.1% (inactive)
activity, negative = inhibition ([12]; at 28.7 µM (top of the series), parasite line B): 14.9% (inactive)
Potency (C2A): inactive
Potency (CP201): inactive
Potency (CP238): inactive
Potency (CP250): inactive
Potency (FAB9): inactive
Potency (JCK): inactive
Potency (PC49): inactive
Potency (SC27B): inactive

CC(C)(C)NC(=O)[C@@H]1CC[C@@H]2[C@@H]3CC[C@@H]4NC(=O)C=C[C@@]4(C)[C@H]3CC[C@]21C
outcome [1]: inactive
activity change, negative = inhibition [2]: 3.14% (inactive)
Potency [4]: > 20.6 µM (inactive)
Potency [5]: > 20.6 µM (inactive)
Potency [6]: inactive
outcome [9]: inactive
activity change, negative = inhibition ([7]; at 25.7 µM (top of the series)): -1.87% (inactive)
max response [7, 13]: -11.6%
max response [7, 14]: -13.3%
outcome [10]: inactive
Potency [8]: inactive
activity, negative = inhibition [12, 15]: 6.77% (inactive)
activity, negative = inhibition [12, 16]: -2.48% (inactive)
Potency (C2A): inactive
Potency (CP201): inactive
Potency (CP238): inactive
Potency (CP250): inactive
Potency (FAB9): inactive
Potency (JCK): inactive
Potency (PC49): inactive
Potency (SC27B): inactive

C[C@@H]1C[C@H]2[C@@H]3C[C@H](F)C4=CC(=O)C=C[C@@]4(C)[C@]3(F)[C@H](O)C[C@]2(C)[C@@]1(O)C(=O)CO
outcome [1]: inactive
activity change, negative = inhibition [2]: 2.6% (inactive)
outcome [3]: inactive
Potency [6]: inactive
activity change, negative = inhibition ([7]; at 25.7 µM (top of the series)): -2.8% (inactive)
max response [7, 13]: 0.642%
max response [7, 14]: -3.99%
outcome [10]: inactive
Potency [8]: inactive
Potency [11]: inactive
activity, negative = inhibition [12, 15]: 7.34% (inactive)
activity, negative = inhibition [12, 16]: -3.91% (inactive)
Potency (C2A): inactive
Potency (CP201): inactive
Potency (CP238): inactive
Potency (CP250): inactive
Potency (FAB9): inactive
Potency (JCK): inactive
Potency (PC49): inactive
Potency (SC27B): inactive
